Results taken from ChEMBL document CHEMBL4513216, “Probing the Open Global Health Chemical Diversity Library for Multistage-Active Starting Points for Next-Generation Antimalarials” (ACS Infect Dis, 2020).
Screen size: about 69,000 compounds; about 8,600 (12%) showed an effect of 50% or more. This excerpt belongs to a sample that is enriched for strong results.

system: Plasmodium berghei; assay: Screen against P. berghei liver stage (PbLuc), transformed with Luciferase, at 10uM; type: functional, HepG2; conditions: tested at 10 uM

Compound | INHIBITION
Cc1cncc(C2CCN(Cc3cccn3C)CC2)n1 | 41.2%
Fc1cccc(C(NCc2ncc[nH]2)c2ccccn2)c1 (centres undefined) | -13.2%
CCCn1nc2c(cc1=O)CN(CC(=O)Nc1nnc(C)s1)CC2 | 26.3%
CC(CS(C)(=O)=O)N(C(=O)CCc1cccc(F)c1)C1CC1 (centres undefined) | -35%
COC[C@@]12CCO[C@@H]1CCN(Cc1ccccc1F)C2 | 23.5%
CN1CCOC(C(=O)Nc2nc(-c3ccccc3F)n[nH]2)C1 (centres undefined) | -35.9%
O=C(COC1CCCC1)NS(=O)(=O)c1ccc2c(c1)OCCCO2 | 8.64%
CC1(C)CC(n2cc3nc(N)[nH]cc-3c2=O)CC(C)(C)N1 | 3.47%
CC(C)(C)OC(=O)N1CC(=O)N(CCc2ccccc2)CC(O)C1 (centres undefined) | 9.36%
Cn1cnc2c1C(COCc1cccnc1)N(Cc1nccs1)CC2 (centres undefined) | 20.1%
CNC(=O)c1cccnc1NCCOc1ccccc1 | -81.6%
CC(=O)Nc1nc(C(=O)NCc2ccc(N3CCOCC3)nc2)cs1 | 19.4%
CCc1nc(C)c(C(=O)N2CCCC(c3noc(C)n3)C2)s1 (centres undefined) | 45.4%
O=C(NCC1(COc2cnccn2)C[C@@H](O)[C@@H](O)C1)C1CC1 (some centres undefined) | 18.2%
CC(CCc1ccc(O)cc1)NC1CCN(C(=O)C(C)C)CC1 (centres undefined) | 42.1%
Cc1ccc(NC2CCN(C(=O)COc3cccc(F)c3)CC2)nn1 | 4.52%
Cc1ccccc1C1(C(=O)NCCN(C(C)C)C(C)C)CCOCC1 | -52.66%
Cc1cc(C(=O)N2CCn3cc(CN4CCCCC4)nc3C2)no1 | 17.1%
CCS(=O)(=O)N1CCOC2(CCCN(c3ccc(C)nn3)C2)C1 (centres undefined) | 5.65%
Brc1ccc(NCc2ccc(Cn3ccnc3)cc2)nc1 | -51.4%
CCCN1CCCC1c1ccc(C(=O)N2CCOCC2)s1 (centres undefined) | 42.1%
CCS(=O)(=O)N1CCC2(CC1)CN(Cc1ccccn1)C(=O)CO2 | 35.8%
CCCc1cnc(C)nc1N1CCC(Cn2cc(CO)nn2)CC1 | 50.2%
Cn1nnc2c1CCN(Cc1ccccn1)C2COCc1ccccc1 (centres undefined) | 21.3%
O=C(CNC(=O)Nc1cccc(Cl)c1SC(F)F)NC1CC1 | 29.5%
CCCS(=O)(=O)N1C[C@@H]2CN(Cc3ccco3)CCO[C@@H]2C1 | -32.6%
COc1cccc(OCCc2nc3c(cc2C(N)=O)CCC3)c1 | 54.8%

Compound | INHIBITION
COc1cccc(CN2CCC3(CCN(c4ncc(C)cn4)CC3)C2)c1 | 31.9%
O=C(C1CCCC1)N1CCC(c2n[nH]c3nccnc23)CC1 | 51.5%
CCc1ccc(CCC(=O)NCc2nnc[nH]2)cc1 | 24.5%
Cc1ccn(CCNC(=O)C2(C)CC(c3ccccc3)=NO2)n1 (centres undefined) | -3.94%
c1cnn(CC2CCCN2Cc2cn3ccsc3n2)c1 (centres undefined) | 28%
c1cncc(-c2noc(CNCC3CCCN3c3cccnn3)n2)c1 (centres undefined) | -7.81%
CC(C)C1CN(C(=O)c2cn3cc(Cl)cnc3n2)CCCN1CC1CC1 (centres undefined) | 60.3%
CC[C@@H]1N(Cc2ccc(F)cc2)CCC[C@]12CCC(=O)N2C | 21.1%
CCC(CN1CCOCC1)n1cncc1-c1ccc2c(c1)CCN2CC (centres undefined) | 61.9%
Cc1cccc(C(=O)N2CCN(C(=O)Cc3ccccn3)CC2)c1C | 31.8%
COCCc1noc(CN2CCCC2Cn2nc(C)cc2C)n1 (centres undefined) | 1.75%
Cc1nc(NC(=O)NC2CC(=O)N(C)C2)nn1C(C)C (centres undefined) | 40.6%
Cn1[nH]c(C2CCCN(C(=O)CO)C2)cc1=O (centres undefined) | 29%
Cc1cc(NCCO)nc2[nH]nc(N)c12 | 26.7%
Cc1ccc(F)cc1NC(=O)c1[nH]ncc1Br | 11.7%
Cc1nnsc1-c1nnc2sc(C(C)C)nn12 | 12.5%
O=C1COC2(CCN(c3ncccn3)CC2)CN1Cc1ccccn1 | -6.21%
CC(C)c1ncc2c(n1)CN(Cc1nc(-c3cccs3)no1)CC2 | 65.1%
O=C(c1cnc[nH]1)N1CCC(Oc2cccnc2)CC1 | 55.9%
Cc1nc(C2CCCN2Cc2ccn(C)c(=O)c2)no1 (centres undefined) | 5.7%
CCc1cc(CNC(=O)N(C2CC2)C(C)c2ccco2)[nH]n1 (centres undefined) | 55.9%
Fc1ccccc1OC1CCN(CCn2cc3ccccc3n2)CC1 | 89.3%
Cc1n[nH]c(C)c1CC(=O)NCCc1ccccc1 | 52.5%
CN(C)CC1CSCCCN1C(=O)c1ccsc1 (centres undefined) | -26.3%
Cc1cc(Cc2ccccc2C)cc(C2CCCNC2)n1 (centres undefined) | -11.4%
O=C1OCCN1CC(=O)N1C[C@@H]2CC[C@H]1CN(C(=O)c1ccccn1)C2 | 44.8%
CC(C)c1noc(CN2CCN(C(=O)OC(C)(C)C)C(C)C2)n1 (centres undefined) | 33.6%
